An excerpt weighted towards active compounds, which were near 1.7% of everything screened.
HEK293 tox = qHTS of GLP-1 Receptor Inverse Agonists: Cytotox Screen; HEK293 cAMP-luciferase reporter cells, luminescence, 24 h; Potency, µM (titrated, usually from 38.3 µM), for inactives: at the top dose activity change, negative = inhibition, usual class: inhibitors; 410,000 compounds, 0.13% hits;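 note: loss of luciferase light is scored as toxicity; % is set by controls: 0 for no effect and ±100 for the full control effect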
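Step one: seed cells (200 cells/uL, DMEM with 10% Nu serum, 1% pen-strep). Step two: 12-hour incubation at 37 deg C. Step three: pin 23 nL compound, incubate 24 hr. Step four: add luciferase reagent, read luminescence 12 min later.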
GLP-1R inv ag = qHTS of GLP-1 Receptor Inverse Agonists (Inhibition Mode) | Glucagon-like peptide 1 receptor (Homo sapiens), P43220 | HEK293 GLP-1R CRE-luciferase, luminescence, 24 h; GLP-1R form is constitutively active | Potency, µM (titrated, usually from 38.3 µM), inactives show at the top dose activity change, negative = inhibition, usual class: inhibitors | 410,000 compounds, 1.6% hits; note: % is set by controls: 0 for no effect and ±100 for the full control effect; nearly all actives have a fitted effect of over 55% in size
Target sequence (P43220 whole entry, looked up): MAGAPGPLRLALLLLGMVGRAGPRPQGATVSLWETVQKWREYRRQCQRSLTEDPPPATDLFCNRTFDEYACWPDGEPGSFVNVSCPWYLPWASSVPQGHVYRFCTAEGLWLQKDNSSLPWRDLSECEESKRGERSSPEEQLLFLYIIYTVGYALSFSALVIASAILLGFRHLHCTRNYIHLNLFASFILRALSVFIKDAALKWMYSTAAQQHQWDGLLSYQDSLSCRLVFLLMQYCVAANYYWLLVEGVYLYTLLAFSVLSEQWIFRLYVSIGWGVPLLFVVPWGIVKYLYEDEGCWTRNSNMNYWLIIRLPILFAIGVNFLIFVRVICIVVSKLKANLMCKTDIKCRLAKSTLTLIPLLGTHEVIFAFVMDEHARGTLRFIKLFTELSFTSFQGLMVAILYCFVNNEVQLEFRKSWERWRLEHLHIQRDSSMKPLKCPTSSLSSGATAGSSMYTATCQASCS
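Constitutively active GLP-1R drives a cAMP-responsive luciferase in stably transfected HEK293 cells; test compounds are added after overnight (12 h) attachment and left 24 hr, and signal loss in luminescence marks inhibition.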
GLP1R ag = qHTS of GLP-1 Receptor Agonists | Glucagon-like peptide 1 receptor (Homo sapiens), P43220 | HEK293 GLP-1R CRE-luciferase, luminescence, 4-6 h; cells express a hypersensitive GLP-1R form | 380,000 compounds, 0.007% hits | Potency, µM (series often up to 45.6 µM), without a hit: top-dose activation, actives largely listed as activators | AID 624172, 2012; note: % of control where 0% means no effect
Numbers without * were called inactive; ? = inconclusive; / = no result given; [ ] = another dose, or the depositor's remark. Calls come from the whole dose curve; as a rule, active = well fitted curve in the direction sought with a large enough effect; inconclusive = small, poorly fitted or top-dose-only effect, or another doubt; inactive = no such curve, though single readings can be large; an effect the other way counts as inactive or inconclusive. Potency is the fitted concentration of half-maximal effect.

SMILES	HEK293 tox	GLP-1R inv ag	GLP1R ag
CCOCCCNC(=O)c1cnc2sc(N3CCCCCC3)nn2c1=O	8%	7%	/
CC(=O)N/C(=C\c1ccc(C)o1)C(=O)NCc1ccccc1	9%	2%	-4%
COc1ccc(NC(=O)/C(=C\c2ccc(F)cc2)NC(=O)c2ccco2)cc1	0%	11%	8%
Cn1ncc2c(=S)nc(Cl)[nH]c21	?	10µM*	4%
CC(=O)c1cccc(NC(=O)CCCSc2nc(-c3ccco3)cc(C(F)(F)F)n2)c1	-1%	?	/
COc1ccccc1NC(=O)Cn1c(=O)n(Cc2ccc3c(c2)OCO3)c(=O)c2oc3ccccc3c21	-1%	-4%	/
CCc1cccc(NC(=O)C2CCCN(S(=O)(=O)c3cccs3)C2)c1 (stereo not given)	-12%	10µM*	18%
CC(C)(C)c1ccc(OCCOc2ccc(C(C)(C)C)cc2NC=O)c(NC=O)c1	4%	4.5µM*	5%
O=C(c1ccco1)N1CCN(C(=O)N2c3ccccc3Sc3ccccc32)CC1	3.2µM*	?	23%
Cc1ccc(S(=O)(=O)c2cnc(SCC(=O)Nc3ccc4c(c3)OCCO4)[nH]c2=O)cc1Cl	1%	7%	1%
CCOc1ccc(N2C(=O)CC(C(C)c3ccccc3)C2=O)cc1 (stereo not given)	2%	-10%	13%
COc1cc(Cl)cc2c1Sc1ccccc1/C2=C/CCN(C)C	11%	?	5%
COc1ccc(C(=O)CSc2nc(C(C)(C)C)nc3ccccc23)cc1	1%	?	12%
C[C@@H]1CN([C@H](C)CO)C(=O)Cc2cc(NS(=O)(=O)c3ccc(F)cc3)ccc2O[C@H]1CN(C)Cc1ccc(C(=O)O)cc1	-10%	8%	2%
CCC(C)c1ccccc1NC(=O)COC(=O)c1ccc2[nH]c3c(c2c1)CCCC3 (stereo not given)	8%	5.6µM*	-8%
O=c1cc(Cl)nc2ccccn12	-11%	9%	-1%
CC(C)(C)Cc1c(-c2ccc(F)cc2)nc2ccc(Cl)cn12	?	5.6µM*	-5%
CSc1ccccc1NC(=O)COC(=O)c1ccc(-n2nc(C)cc2C)cc1	6%	17%	12%
CCC1Nc2ncnc(N3CCc4ccccc4C3)c2N(Cc2ccc(Cl)cc2)C1=O (stereo not given)	-16%	7.9µM*	-2%
CC(C)CCn1c(-c2nonc2N)nc2ccccc21	-15%	2.2µM*	1%
Cc1ccccc1-c1nnc(SCC(=O)N(C)C2CCCCC2)o1	-5%	3%	/
COC(=O)C1=C(C)N(c2ccc(OC)cc2)C(C)=C(C(=O)OC)C1c1ccc(OC)cc1	-4%	?	7%
COC(=O)c1ccc2c(=O)n(Cc3ccc(C(=O)NCCCN4CCOCC4)cc3)c(=S)[nH]c2c1	25%	5%	8%
CCCCc1nn2c(=O)cc(COC(=O)c3ccc(NC(=O)CCc4ccccc4)cc3)nc2s1	2%	3%	/
O=C(CN(c1cccc(Br)c1)S(=O)(=O)c1ccccc1)N1CCc2ccccc2C1	4%	10µM*	/
SMILES	HEK293 tox	GLP-1R inv ag	GLP1R ag
O=C(CCC(=O)c1ccc(F)cc1)Nc1ccc(Cl)cc1	-1%	-14%	/
OCCNc1nc(Nc2ccccc2)nc(Nc2ccccc2)n1	3%	?	20%
CC(C)(C)c1csc(NC(=O)c2ccc(Cl)s2)n1	-4%	2.8µM*	-2%
O=C(Nc1ccc(Cl)c(Cl)c1)Nc1ccccc1C(=O)O	-7%	5.6µM*	-6%
CC1(C)CC(=O)c2cc(C(=O)NNc3ccccc3)c(=O)n(-c3ccccc3)c2C1	-8%	1µM*	2%
COCC(=O)OC/C(O)=C(\C#N)c1nc2ccccc2[nH]1	?	5µM*	3%
CCc1ccc2oc(C(=O)N(Cc3cccc(Cl)c3)Cc3ccco3)c(C)c2c1	13%	8.9µM*	/
Cc1ccc(Cl)cc1N1CCN(C(=O)Cn2c(-c3cccs3)cc3cc(F)ccc32)CC1	4%	?	/
Cc1ccccc1NC(=S)NC(=O)c1cc(-c2ccccc2)nc2ccccc12	0%	7.9µM*	-7%
O=C(Nc1cc(Cl)cc(Cl)c1)c1cccc(OC(F)F)c1	-26%	13µM*	-4%
COc1ccccc1CNS(=O)(=O)c1ccc(Br)s1	-2%	?	7%
c1ccc(Cn2ncc3c(N4CCN(c5ccccc5)CC4)ncnc32)cc1	1%	24%	-1%
CCOc1cc(/C=C2\CN(CC)C/C(=C\c3ccc(O)c(OCC)c3)C2=O)ccc1O	-1%	10µM*	-5%
Cc1ccc(C2c3[nH]c4ccccc4c3CCN2C(=O)c2ccccc2Br)cc1 (stereo not given)	-9%	?	/
CCOc1ccc(-n2c(=O)c3c(C)c(C)sc3n(CC(=O)N(CC)Cc3ccccc3)c2=O)cc1	5%	6%	/
CC[C@@]12C(=O)N(c3cccc(F)c3)C(=O)N1[C@H](c1ccc(F)cc1)[C@@H]1C(=O)N(C3CCCCC3)C(=O)[C@@H]12	-6%	?	-3%
COc1ccc(CN2C(=O)C(CC(=O)NCCCCc3ccccc3)CC(C(=O)N(C(C)C)C(C)C)=C2C)cc1 (stereo not given)	-18%	11µM*	-3%
O=C(Nc1ccccc1)N(CCc1nc2ccccc2[nH]1)C1CCCC1	5%	0%	0%
Nc1cc(C(=O)O)c(N)c2c1C(=O)c1ccccc1C2=O	?	?	0%
Fc1ccc2[nH]c3c(c2c1)CN(C(=S)NCc1ccccc1)CC3	-11%	5µM*	-2%
COc1ccc(Nc2nnc(SC(C(=O)Nc3cc(C)ccc3C)c3ccccc3)s2)cc1 (stereo not given)	-5%	-11%	?
Cn1c(=O)c(/C=C/c2ccccc2)nc2ccccc21	114%	4%	15%
Cc1ccccc1CC(=O)Nc1ccc2c(c1)c(=O)n(C)n2-c1cccs1	?	-32%	10%
COc1cccc(OCCn2cccc2/C=C2/C(=N)N3OC(C)=CC3=NC2=O)c1	2%	15%	1%
COc1ccccc1CNC(=O)c1cc2cccc3c2n1CC(C)S3 (stereo not given)	-11%	?	/
SMILES	HEK293 tox	GLP-1R inv ag	GLP1R ag
Cc1c(NS(=O)(=O)c2cc(C(=O)OCC(=O)c3ccccc3F)ccc2Cl)c(=O)n(-c2ccccc2)n1C	2%	-5%	16%
CCOC(=O)C1=C(C)N=c2s/c(=C\c3cccc(OCC(=O)O)c3)c(=O)n2C1c1ccccc1OC (stereo not given)	1%	9%	-5%
S=C(NCCN(C1CCCCC1)C1CCCC1)Nc1cccc(Cl)c1	?	?	0%
CC(C)CC(=O)N1CCN(Cc2ccc(Cl)cc2)CC1	-24%	?	1%
CN(C)CCOC1c2ccccc2C=Cc2ccccc21	6%	?	4%
C[C@H](O)[C@@H]1CN2CCc3c([nH]c4ccc(-c5ccc6c(c5)OCO6)cc34)[C@@H]2C[C@@H]1N(C)C(=O)Nc1ccc(F)cc1	?	4µM*	-8%
CCOC(=O)C(CCCOc1ccc(C(C)CC)cc1)C(=O)OCC (stereo not given)	-15%	10µM*	-11%
O=C(O)c1ccccc1-c1ccc(C(F)(F)F)cc1	/	/	-1%
